Compounds with a hit are over-represented: about 1.7% of the library has one in this group of screens.
PTHR1 ag – PTHR1 (human) receptor agonism; Q03431; HEK293 GP2 PTHR1 cells, GloSensor cAMP luminescence, 1 h; Potency, µM (series often up to 115 µM), without a hit: at the highest dose activation, usual class: activators; 0.075% of 410,000 active; AID 743266; note: nearly all actives have a fitted effect of over 55% in size
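HEK-293-derived GP2 cells expressing PTHR1 and a GloSensor cAMP reporter, 3,000/well, plated overnight, given luciferin plus IBMX (each 0.5 mM as added) for 1 h at 37 °C, then compound for 1 h at 37 °C. Luminescence was read after 15 min at room temperature.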
GLP-1R inv ag – GLP-1 receptor (human) inverse agonism | P43220 | HEK293 GLP-1R CRE-luciferase, luminescence, 24 h; GLP-1R form is constitutively active | Potency, µM (top dose mostly 38.3 µM), for the others: at the top dose activity change, negative = inhibition, hits mostly inhibitors | 1.6% of 410,000 active; note: % is set by controls: 0 for no effect and ±100 for the full control effect; nearly all actives have a fitted effect of over 55% in size
Target sequence (P43220 whole entry, looked up): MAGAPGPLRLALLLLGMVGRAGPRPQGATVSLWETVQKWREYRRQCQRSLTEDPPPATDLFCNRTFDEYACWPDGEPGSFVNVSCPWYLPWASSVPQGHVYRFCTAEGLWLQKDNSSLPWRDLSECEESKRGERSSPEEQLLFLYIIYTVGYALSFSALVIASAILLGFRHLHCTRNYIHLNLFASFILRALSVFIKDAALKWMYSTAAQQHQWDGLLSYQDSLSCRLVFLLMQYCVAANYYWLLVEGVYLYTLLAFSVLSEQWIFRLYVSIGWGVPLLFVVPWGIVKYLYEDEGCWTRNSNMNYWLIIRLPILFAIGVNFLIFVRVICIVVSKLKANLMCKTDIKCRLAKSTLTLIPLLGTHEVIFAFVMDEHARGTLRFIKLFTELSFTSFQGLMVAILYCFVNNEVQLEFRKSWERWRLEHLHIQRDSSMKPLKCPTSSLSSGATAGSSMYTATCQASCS
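Constitutively active GLP-1R drives a cAMP-responsive luciferase in stably transfected HEK293 cells; test compounds are added after overnight (12 h) attachment and left 24 hr, and signal loss in luminescence marks inhibition.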
HEK293 tox – cytotoxicity in counter-screen for GLP-1R inverse agonists; HEK293 cAMP-luciferase reporter cells, luminescence, 24 h; Potency, µM (doses to about 38.3 µM), inactives show at the top dose activity change, negative = inhibition, hits mostly inhibitors; 0.13% of 410,000 active;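 note: loss of luciferase light is scored as toxicity; % is set by controls: 0 for no effect and ±100 for the full control effect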
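Step one: seed cells (200 cells/uL, DMEM with 10% Nu serum, 1% pen-strep). Step two: 12-hour incubation at 37 deg C. Step three: pin 23 nL compound, incubate 24 hr. Step four: add luciferase reagent, read luminescence 12 min later.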
GLP1R ag – agonists of human GLP-1 receptor | P43220 | HEK293 GLP-1R CRE-luciferase, luminescence, 4-6 h; cells express a hypersensitive GLP-1R form | Potency, µM (top dose mostly 45.6 µM), for the others: top-dose activation, most hits filed as activators | 0.007% of 380,000 active | AID 624172; note: % of control where 0% means no effect
Starred values were filed as active, the others as inactive; i = inactive; ? = inconclusive; · = no result shown; [ ] = remark or other dose. Calls come from the whole dose curve; as a rule, active = well fitted curve in the direction sought with a large enough effect; inconclusive = small, poorly fitted or top-dose-only effect, or another doubt; inactive = no such curve, though single readings can be large; an effect the other way counts as inactive or inconclusive. Potency is the fitted concentration of half-maximal effect.

SMILES	PTHR1 ag	GLP-1R inv ag	HEK293 tox	GLP1R ag
CC(C)N(Cc1nc(-c2ccccc2)no1)C(=O)C(Cl)(Cl)Cl	-36%	11µM*	5%	11%
O=C(CCSc1nc(-c2ccccc2)c(-c2ccccc2)o1)N1CCCCC1	-93%	?	-5%	13%
CCCCn1nnc(NC(=O)COc2cc(C)ccc2C(C)C)n1	i	7.9µM*	-12%	6%
CC(C)(C)N(Cc1ccccc1)C(=O)c1cc2ccccc2o1	i	2.2µM*	-1%	5%
Cc1ccc(O)c(Nc2nc3ccccc3c3nncn23)c1	-21%	2%	-3%	·
COCCCNC(=O)c1cccc2c(-c3ccc(OC)cc3C)coc12	-59%	?	-9%	0%
Cc1c(C(=O)N2CCC(Cc3ccccc3)CC2)cccc1[N+](=O)[O-]	-34%	-14%[7.66 µM]	1%[7.66 µM]	4%
COc1ccccc1N1CCN(S(=O)(=O)c2cc(C)sc2C)CC1	-16%	10µM*	7%	-5%
CSc1cccc(Nc2cc(C(=O)NCCc3ccc(Cl)cc3)c3ccccc3n2)c1	18%	5µM*	4%	-15%
Cc1ccc(C)c(NC(=S)N/N=C2\CCc3ccccc32)c1	-32%	?	?	-1%
CCOc1ccccc1CNC(=O)C1CCN(S(=O)(=O)N2CCC(C)CC2)CC1	-19%	?	-4%	11%
CN(C)CCNC(=O)c1ccc2c(=O)n(Cc3ccc(Cl)cc3)c(=S)[nH]c2c1	-34%	3.2µM*	?	7%
Cc1ccc(C)c(S(=O)(=O)N2CCN(C(=O)c3cncc(Br)c3)CC2)c1	i	-14%	-4%	6%
Cc1cccc(-n2cc(CN(C)Cc3nccn3C)c(-c3cccc(F)c3)n2)c1	-52%	?	?	-5%
O=C(c1cc2sccc2n1Cc1ccc(F)cc1)N1CCN(c2nc3ccccc3s2)CC1	-23%[57.5 µM]	4.5µM*	-25%	-6%
CCn1c(CN2CCCCC2)nc2cc(NC(=O)COc3cc(C)ccc3C(C)C)ccc21	-1%	?	5%	·
CCN1C(=O)[C@H]2[C@@H](c3ccc(-c4cccc(Cl)c4)cc3)N[C@@](Cc3ccccc3)(C(=O)OC)[C@H]2C1=O	i	7.9µM*	6%	-2%
COc1ccc(CNCCc2ccc(Cl)cc2)cc1OCc1ccccc1	-30%	?	?	3%
COc1ccc(-c2csc3ncnc(N4CCN(c5ccccc5OC)CC4)c23)cc1	i	10µM*	-10%	13%
Cc1cc2nc(-c3cccc(NC(=O)COc4ccc(Cl)c(C)c4)c3)oc2cc1C	-32%	22%	0%	·
Cc1ccc(S(=O)(=O)c2nc(S(C)(=O)=O)sc2N2CCCCC2C)cc1 (configuration not stated)	-45%	3.5µM*	-22%	-3%
O=C(NC(NC(=S)Nc1ccccc1Cl)C(Cl)(Cl)Cl)c1cccc(Cl)c1 (configuration not stated)	-28%	2.8µM*	-4%	-40%
COc1cccc(CN(C)CC(=O)Nc2cc(S(=O)(=O)N3CCCC3)ccc2Cl)c1OC	-43%	7.9µM*	4%	0%
CCCCCCSc1nnc(-c2cnn(-c3ccccc3)c2-n2cccc2)n1C	-90%	4.5µM*	?	-3%
Cc1cccc(NC(=O)CSC2=Nc3ccccc3C3=NC(CC(=O)NCc4cccs4)C(=O)N23)c1 (configuration not stated)	1%	9%	-4%	·
SMILES	PTHR1 ag	GLP-1R inv ag	HEK293 tox	GLP1R ag
c1ccc(-n2cc(CN3CCCC(CN4CCCC4)C3)c(-c3ccc4c(c3)OCO4)n2)cc1 (configuration not stated)	8%	10µM*	?	16%
Cc1ccc(S(=O)(=O)NC(C)C(c2cccs2)N2CCN(C)CC2)cc1 (configuration not stated)	i	?	0%	-2%
CCN(CC)S(=O)(=O)c1cccc(NC(=O)CC2CCCC2)c1	i	?	13%	11%
O=C(/C=C/c1ccc([N+](=O)[O-])cc1)Nc1ncc([N+](=O)[O-])s1	-31%	13µM*	?	-14%
O=C(NCCN1CCN(c2ccccc2)CC1)Nc1cccc(Cl)c1	-10%	2.5µM*	-19%	23%
O=C(Nc1ccc(F)cc1F)Nc1csc2ccccc12	-21%	10µM*	3%	-18%
Cc1ccc(NC2=Nc3ccccc3CS2)cc1	-17%[57.5 µM]	6.3µM*	-10%	-18%
O=C(CSc1nnc(Cn2nnc3ccccc32)o1)N(Cc1ccc(F)cc1)c1ccccc1	-73%[57.5 µM]	11µM*	1%	-2%
CCOc1ccc(N2C(=O)C(CC(=O)Nc3ccc(F)cc3)N(Cc3ccccn3)C2=S)cc1 (configuration not stated)	i	10µM*	-5%	13%
CCC(=O)Nc1ccc(C(=O)CN2C(=O)NC3(CCCCCC3)C2=O)cc1	i	-14%	-10%	-7%
CC1(C)CCC[C@]2(C)C(CS(=O)c3ccccc3)=C(C=O)CC[C@@H]12 (some centres not stated)	-19%	2.8µM*	-13%	10%
CC(C)c1ccc(/C=C2\SC(=S)N(CCC(=O)NCCCn3ccnc3)C2=O)cc1	?	2.5µM*	?	-2%
Cc1ccc(C)c(CN2CCC(CNC(=O)Nc3ccc(F)c(Cl)c3)CC2)c1	-67%	?	?	1%
Cc1cc(O)c2c(c1)OC1(C)CCC3C(C)(C)CCCC34COC2C14 (configuration not stated)	·	·	·	-2%
CCCCCCCN1C2=NCCCN2c2ccccc21	-6%	10µM*	-28%	5%
CN(Cc1nc(-c2ccc(Cl)cc2)no1)C(=O)CCN1C(=O)[C@H]2CC=CC[C@H]2C1=O	-30%	2µM*	1%	4%
COc1cc(NC(=O)c2ccc(S(=O)(=O)N(C)c3ccccc3OC)cc2)cc(OC)c1	i	7.9µM*	-9%	3%
CCOC(=O)c1c(NC(=O)CNCCO)sc(C)c1C	i	0%	14%	?
Cc1ccc(-n2ncc3c(NC4CCCC4)ncnc32)cc1	-29%	?	-12%	·
CC1(C)CC(=O)C=C(c2ccc(-c3cnc4ccccc4c3)cc2)C1=O	-60%	-48%	-25%	-4%
CCC1Nc2ncnc(N3CCc4ccccc4C3)c2N(Cc2ccc(Cl)cc2)C1=O (configuration not stated)	-32%	7.9µM*	-16%	-2%
CC(C)(C)NCC(O)COc1ccccc1C(=O)CCc1ccccc1 (configuration not stated)	i	11µM*	?	-3%
CCOC(=O)C1(CCOC)CCN(Cc2cccc(OCc3ccccc3)c2)CC1	-59%	?	-7%	-4%
COC(=O)c1ccc(CSc2nc3scc(-c4cccs4)c3c(=O)[nH]2)o1	i	6%	2%	0%
CC(C)(C)OC(=O)N1CCC(c2c(C(=O)NCC3CCN(C4CCCC4)C3)cnn2-c2cccc(Cl)c2)CC1 (configuration not stated)	-14%	13µM*	?	4%
Cc1cccc(OCC(=O)NC2CCCc3ccccc32)c1C (configuration not stated)	-3%	2µM*	25%	13%
O=C(Nc1cccc(C(F)(F)F)c1)c1cccnc1NCCc1ccccc1	-18%	3.5µM*	?	-2%
CCN(CC)CCNC(=O)c1ccc(NC(=O)COc2ccc3c(c2)CCC3)cc1	22%	4.5µM*	-16%	7%
CCOc1cc(CNCCSc2nnnn2C)cc(Br)c1OCc1ccccc1	-25%[57.5 µM]	5.6µM*	-25%	6%
